# Screens: PubChem BioAssay, National Center for Advancing Translational Sciences (NCATS)
# D3 antag = blocks the human D3 dopamine receptor; P35462; max response, negative = inhibition, %; actives 2.5% (n = 360,000); D3R cells, DiscoveRx beta-arrestin luminescence, antagonist mode; active compounds read low; in the data active = max response below about -50%; inconclusive = no clear call, values can overlap the other calls
# Target sequence (P35462 whole entry, looked up): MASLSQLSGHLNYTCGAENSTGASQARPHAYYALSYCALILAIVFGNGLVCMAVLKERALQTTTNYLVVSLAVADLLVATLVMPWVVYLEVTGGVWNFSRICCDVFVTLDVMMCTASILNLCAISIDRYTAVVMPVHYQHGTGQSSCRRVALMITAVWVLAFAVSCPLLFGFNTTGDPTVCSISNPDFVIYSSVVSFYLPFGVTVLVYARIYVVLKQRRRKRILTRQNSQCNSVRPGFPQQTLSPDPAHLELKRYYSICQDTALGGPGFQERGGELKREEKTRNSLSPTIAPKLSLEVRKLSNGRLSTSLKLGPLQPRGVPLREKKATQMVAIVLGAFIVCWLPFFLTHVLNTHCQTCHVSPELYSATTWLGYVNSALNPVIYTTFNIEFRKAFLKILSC
#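 Cells plated overnight at 1500 cells/well, then exposed to library compounds with dopamine controls for 90 minutes at 37 degrees C. DiscoveRx reagent added for 30–60 minutes at room temperature; luminescence read, quantitative HTS format.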
# MCF10A rereplic = inducers of DNA re-replication in MCF 10A breast cells. MCF 10A DNA re-replication, Hoechst nuclear intensity, 48 h. Potency, µM (series often up to 46.1 µM), usual class: activators. actives 2.9% (n = 350,000). AID 624296; also: nearly all actives have a fitted effect of over 50% in size
# KB-V1 MDR tox = KB-V1 MDR subline cytotoxicity. KB-V1 MDR cells viability, CellTiter-Glo, 72 h. Potency, µM (highest dose often 46.1 µM), usual class: cytotoxic. actives 3.4% (n = 400,000). AID 1347076; also: nearly all actives have a fitted effect of over 60% in size
#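 Luminescent ATP read-out (CellTiter-Glo, 10 min) measures survival of drug-selected KB-V1 MDR cells after 72 h, 37 degrees C compound exposure. Medium: phenol-red-free DMEM, 10% FBS. Values from fitted concentration-response curves.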
# KB-3-1 cytotox = KB-3-1 parental cell cytotoxicity. KB-3-1 viability, CellTiter-Glo ATP luminescence, 72 h. Potency, µM (top dose mostly 46.1 µM), hits mostly cytotoxic. actives 1.4% (n = 400,000). AID 1347075; also: nearly all actives have a fitted effect of over 60% in size
#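 KB-3-1 parental drug-naive adenocarcinoma cells in DMEM/10% FBS, incubated 72 h at 37 C with pin-transferred compounds across a concentration series. Viability by CellTiter-Glo luminescence; concentration-response curves fitted after normalization.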
# SW480 rereplic = induces DNA re-replication in SW480 colon adenocarcinoma cells | SW480 DNA re-replication, Hoechst DNA content imaging, 48 h | Potency, µM (doses to about 46.1 µM), hits mostly activators | actives 1.8% (n = 340,000) | AID 624297; also: nearly all actives have a fitted effect of over 55% in size
#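 SW480 cells exposed to compounds for 48 hr at 37 C, 5% CO2, then Hoechst-stained 40 min. Nuclear DNA content imaged by fluorescence scanning (405 nm excitation, 500-530 nm emission); re-replication scored as increased high-intensity nuclei.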
# D3 ag = activates the human D3 dopamine receptor; actives 0.58% (n = 410,000); max activation, %; D3R DiscoveRx beta-arrestin cells, luminescence, 90 min; in the data active = max activation above about 30%
#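 Cells at 1500/well, incubated overnight, then treated with pinned compounds (dopamine as control) for 90 min at 37 degrees C. DiscoveRx reagent added for 30 - 60 minutes at room temperature; luminescence read.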
# Numbers stand for hits; i = inactive; ? = inconclusive; nt = no result shown; ! = not active in a repeat. Shown are actives, neighbours in structure and some others; about 8.9% of the full set was active somewhere. Unless noted, calls follow the shape of the dose curve; as a rule, active = well fitted curve in the direction sought with a large enough effect; inconclusive = small, poorly fitted or top-dose-only effect, or another doubt; inactive = no such curve, though single readings can be large; an effect the other way counts as inactive or inconclusive.
SMILES,D3 antag,MCF10A rereplic,KB-V1 MDR tox,KB-3-1 cytotox,SW480 rereplic,D3 ag
Cn1cc(O)nc1NC(=O)Nc1cccc(Cl)c1,nt,i,nt,nt,i,nt
COC(=O)c1cc2oc3ccccc3c2n1CC(=O)Nc1ccc(C)cc1Cl,nt,nt,?,i,nt,i
O=C(c1ccccc1Cl)N1CCCC(c2nc3c(nnn3Cc3ccc(F)cc3F)c(=O)[nH]2)C1 (centres undefined),nt,nt,i,i,nt,i
CCn1c(=N)c(C(=O)NC2CCCCC2)cc2c(=O)n3cc(C)ccc3nc21,nt,nt,i,i,nt,i
O=C(NC1CCCCC1)c1cccc2c1C(=O)c1ccc(N3CCCC3)cc1S2(=O)=O,i,i,i,i,i,i
COc1ccc(-n2cc(C(=O)N(C)c3cc(C)ccc3OC)c3ccccc3c2=O)cc1,nt,nt,nt,nt,nt,i
Cc1cc(C(=O)CN2C(=O)C(=O)N(Cc3ccccc3)C2=O)c(C)n1Cc1ccc(F)cc1,i,5.17µM,i,?,?,i
Cc1ccc(C(=O)COc2nc(C)cc(C)c2C#N)cc1,i,?,10µM,i,?,i
O=C(Nc1nnc(SCc2cc(=O)n3cc(Cl)ccc3n2)s1)c1cccc(F)c1,nt,nt,nt,nt,nt,i
CCOc1ccc(NS(=O)(=O)c2ccc(NC(=O)N3CCCC3)cc2)cc1,nt,nt,i,?,nt,i
O=C(CN1C(=O)C2(SCC(=O)N2c2ccc(F)cc2)c2ccccc21)NCCc1ccccc1 (centres undefined),nt,nt,i,i,nt,i
N#Cc1ccc(CN2CCN(C(=O)c3ccccc3)CC2)c(Cl)c1,i,i,21µM,i,i,i
Oc1c(Br)cc(Br)cc1C=NCc1ccc(F)cc1,-66.5,i,i,i,i,i
COc1cc(-c2cc(C(=O)Nc3ccc(S(N)(=O)=O)cc3)c3ccccc3n2)cc(OC)c1OC,i,?,i,i,i,i
CC(Sc1nc(=O)cc(N)n1CCc1ccccc1)C(=O)Nc1ccccc1C#N (centres undefined),nt,nt,i,i,nt,i
Cc1ccccc1C(=O)/C=C1/c2ccccc2CC(C)(C)N1C,i,?,i,i,i,i
COc1ccccc1/C=C/C(=O)Nc1cccnc1Cl,i,i,i,i,i,i
O=C(c1ccc(Cl)cc1)c1oc2ccccc2c1CS(=O)c1ccc(Cl)cc1 (centres undefined),i,i,21µM,i,i,i
COCCCNC(=S)N/N=C/c1ccc(N(C)C)cc1,i,i,i,i,i,i
CCc1ccc(CNC(=O)C2CCCN(S(=O)(=O)c3ccc4c(ccn4C)c3)C2)cc1 (centres undefined),nt,nt,i,i,nt,i
N#C/C(=C\c1ccc([N+](=O)[O-])o1)C(=O)Nc1ccc(F)cc1,i,?,i,i,?,i
COc1ccc(OCc2cc(C(=O)NC3Cc4ccccc4C3)no2)c(Cl)c1,i,?,?,4.6µM,?,i
CNC(=O)c1ccc(NC(=O)c2ccccc2OCc2c(C)noc2C)cc1,i,nt,i,i,nt,i
Cc1nnsc1S(=O)c1ccc(Cl)cc1 (centres undefined),i,i,i,?,?,i
[O-][N+](=NC1C=Cc2ccccc21)C1C=Cc2ccccc21 (centres undefined),nt,nt,i,?,nt,nt
SMILES,D3 antag,MCF10A rereplic,KB-V1 MDR tox,KB-3-1 cytotox,SW480 rereplic,D3 ag
CCN1C(=O)S/C(=C/c2c(OCc3ccc(C(=O)O)cc3)ccc3ccccc23)C1=O,i,6.5µM,i,i,i,i
COc1ccccc1C1(CCNS(=O)(=O)c2ccc(C)cc2)CCOC(C(C)C)C1 (centres undefined),i,?,3.7µM,?,?,i
CC(C)NC(=S)N/N=C1\CCCCc2ccccc21,i,i,i,i,i,i
C=C(C)CSc1nc2sc3c(c2c(=O)n1-c1ccccc1)CC(C(C)C)OC3 (centres undefined),nt,nt,?,i,nt,i
Cc1ccc(-n2c(SCC(=O)c3c(N)n(C)c(=O)n(C)c3=O)nc3sc4c(c3c2=O)CCCC4)c(C)c1,i,?,21µM,?,i,i
CC12CCC(C(=O)CC1=O)C2(C)C (centres undefined),i,i,i,i,i,i
CCCCCCCC/C=C\CCCCCCCC(=O)O,i,30µM!,i,i,i,i
c1nc(SSc2ncnc3nc[nH]c23)c2[nH]cnc2n1,i,?,2.3µM,5.2µM,?,i
Cc1ccc(C(=O)C[n+]2cc(-c3ccc(C)cc3)n3c2CCCCC3)cc1,i,?,i,0.92µM,i,i
Cc1cc(O)c(Sc2ncn[nH]2)cc1NS(=O)(=O)c1ccc(Cl)cc1,i,i,i,?,i,i
C=CCOC(=O)/C(=C\c1ccc(OC)cc1)NC(=O)c1ccco1,-51,i,i,i,i,i
COc1cc(C(=O)Oc2c(CN3CCOCC3)cc(Cl)c3cccnc23)cc(OC)c1OC,-111,?,?,?,?,i
Cc1[nH]n(-c2ccccc2)c(=O)c1/C=N/NC(=O)c1ccc(O)cc1O,i,i,?,?,?,i
COc1ccc(CCN2C(=O)CSC2=Nc2ccc(C(C)C)cc2)cc1OC,i,16µM,3.3µM,3.7µM,9.2µM,43
O=C(NCCN1CCCC1)C(c1ccccc1)c1ccccc1,?,23.1µM,i,i,?,i
Cc1ccc(S(=O)(=O)C2(C(=O)N3CCCCCC3)CC2)cc1,i,i,23.1µM,i,i,i
COc1ccc(OC)c(C2C(C(=O)c3cccs3)=C(O)C(=O)N2c2cc(C)on2)c1 (centres undefined),-69,i,i,i,i,i
CCOC(=O)c1cc(C(C)(C)C)oc1CNC(=O)c1c(C)oc2c1CCCC2,i,21µM,i,i,i,i
CCC(C)OC(=O)C[N+](C)(C)CCOC1CC2CCC1(C)C2(C)C (centres undefined),i,?,i,21µM,i,i
Cn1c(=O)[nH]c(=O)c2c1nc(N1CCNCC1)n2Cc1ccccc1Cl,i,2.91µM,i,i,i,i
C[C@@H]1O[C@H](C2CCCC2)Cc2[nH]c(=S)[nH]c(=O)c21,i,nt,?,16.4µM,nt,i
Cc1cccc(NC(=O)Cn2c(=O)n(CCCCCC(=O)NCc3ccccc3)c(=O)c3sccc32)c1,nt,nt,i,i,nt,i
COc1ccccc1NC(=O)CN(Cc1ccco1)C(=O)c1ccc(-n2nc(C)cc2C)cc1,i,i,2.1µM,i,i,i
COc1ccccc1NS(=O)(=O)c1cccc(C(=O)NCC(c2ccco2)N2CCCCC2)c1 (centres undefined),i,i,i,i,i,i
Cc1cc(-n2c(SCC(=O)NCc3ccccc3)nc3ccsc3c2=O)ccc1Cl,nt,nt,nt,nt,nt,i
SMILES,D3 antag,MCF10A rereplic,KB-V1 MDR tox,KB-3-1 cytotox,SW480 rereplic,D3 ag
O=C(c1ccco1)N1CCC(c2nc(-c3ccc(F)cc3)no2)CC1,i,i,i,i,i,i
Cc1ccccc1CNC(=O)c1oc2c(c1C)-c1[nH]ncc1CC2,nt,nt,nt,nt,nt,i
Cc1ccc(NC(=S)NNC(=S)Nc2ccc(C)cc2)cc1,i,i,?,3.7µM,i,i
O=C(NCc1ccco1)/C(=C/C=C\c1ccccc1)NC(=O)c1ccc(Br)o1,i,?,4.11µM,?,?,i
COc1ccc(-c2nc3n(n2)C(c2cccnc2)C(C(N)=O)=C(C)N3)cc1 (centres undefined),i,i,i,i,i,i
C=CCn1c(C)cc(C2=NNC(=NCc3ccccc3)SC2)c1C,?,?,9.2µM,?,?,i
Nc1c(-c2nc(-c3ccccc3Cl)no2)nnn1-c1ccccc1F,nt,nt,i,i,nt,i
